The values below come from PubChem BioAssay (NCI).

Each structure is given as a SMILES string. The panel holds about 83,000 compounds, 20% with a hit somewhere; the sample as a whole holds those more often.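 Growth was measured after 48 h exposure to one concentration of compound in 96-well plates. Values under 10 count as active.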 Values without a mark were called inactive. The source made the active and inactive calls.

The test system of this assay is MDA-MB-468 breast. As to the kind of experiment: NCI-60 one-dose screen, 48 h (100 = growth as untreated, 0 = no growth, -100 = all killed). The conditions noted are these: 10 µM unless noted.
As for `COC1(CC[C@@H](C)COC2OC(CO)C(O)C(O)C2O)O[C@H]2C[C@H]3[C@@H]4CC=C5C[C@@H](OC6OC(CO)C(OC7OC(C)C(O)C(O)C7O)C(O)C6OC6OC(C)C(O)C(O)C6O)CC[C@]5(C)[C@H]4CC[C@]3(C)[C@H]2[C@@H]1C` (some centres undefined), the growth is -24% (active).

As for `c1cc2cccc3c4cccc5cccc(c(c1)c23)c54`, the growth was 101%.

`COc1cc(C2NC(c3ccc(Cl)cc3)C(C)/C(=N/NC(N)=S)C2C)cc(OC)c1OC` (centres undefined): the growth was 88%.

As to `O=C(/C=C/c1ccc(Cl)cc1)c1ccccc1`, the growth is 89.7%.
